The text below walks through data of PubChem BioAssay.

Activity calls are given as the source filed them. Unless noted, the rule behind the calls is not given here.

The test system of experiment [1] is Wnt5a (protein binding on small-molecule microarray). Description: small molecules binding Wnt5a protein – biophysical, small-molecule microarray, 635/667 nm fluorescence, primary screen (AID 1142).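 Note: fluorescence read at 667 nm with signal to noise per printed feature.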 The following applies: 635 nm fluorescence, higher = more signal.
Experiment [2] is described as follows: ATP-based viability of Huh7 replicon cells – cell-based, CellTiter-Glo luminescence, basal, 48 h, cytotoxicity control for HCV replication inhibitor project, primary screen (AID 1143).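 Note: Huh7 hepatoma cells carrying a hepatitis C replication reporter with no stimulus; test concentration not given here.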 The following applies: higher = more signal, called active from +8 up or from −8 down. On the technique in general: A replicon is a self-replicating genome or part of one, used to study replication in cells.

Experiment [3] can be described thus: Pseudomonas biofilm growth suppression – PAO1 strain, BacTiter-Glo luminescence, LB-PBS, primary screen (AID 1144). As to conditions: P. aeruginosa PAO1 biofilm, 12 h, higher = more signal.
Experiment [4] in a line: basal CRE-LacZ reporter activity in PC12 – cell-based, unstimulated, primary screen (AID 1145). The following applies: no forskolin, luminescence, 4.5 h, higher = more signal, called active from +8 up or from −8 down.
Experiment [5] can be described thus: forskolin-driven CRE-LacZ activity in PC12 – cell-based, CRE-LacZ reporter, forskolin-stimulated, primary screen (AID 1146).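 Note: PC12 cells with 6xCRE LacZ reporter stimulated by forskolin 10 µM; beta-galactosidase reporter signal reflecting CREB driven transcription.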 As to conditions: luminescence, 4.5 h, higher = more signal, called active from +8 up or from −8 down.
Experiment [6] has as its target Streptavidin (Streptomyces avidinii) (UniProt P22629). Description: compounds binding control protein streptavidin – biophysical, small-molecule microarray, 635/667 nm fluorescence, artefact control for SMM compound annotation, primary screen (AID 1147).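 Note: signal reflects streptavidin binding to arrayed compounds as a control protein.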 As to conditions: higher = more signal.
A short description of experiment [7]: probe aInhba binding on compound microarray – biochemical, small-molecule microarray, 635/667 nm fluorescence, primary screen (AID 1148).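 Note: score merges 667nm spot fluorescence with signal-to-noise for antibody binding to printed compounds.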 The following applies: higher = more signal.
Experiment [8] has as its target Torsin-1A (Homo sapiens) (UniProt O14656). Kind of experiment: TOR1A wild-type binding on microarray – cell lysate, small-molecule microarray, lysate, 635/667 nm, primary screen (AID 1149). The following applies: COS7 hTOR1A-WT lysate, 635 nm fluorescence, higher = more signal.
For experiment [9] the target is unchanged. Kind of experiment: torsin A mutant lysate binding on microarrays – cell lysate, small-molecule microarray, COS7 lysate, 635/667 nm fluorescence, primary screen (AID 1150).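 Note: score pools 667 nm emission and signal to noise measuring lysate protein binding.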 As to conditions: COS7 hTOR1A mutant lysate, 635 nm fluorescence, higher = more signal.
In experiment [10] the test system is Sonic hedgehog protein (Shh). Kind of experiment: Sonic hedgehog microarray binding compounds – biochemical, small-molecule microarray, 635/667 nm fluorescence, primary screen (AID 1151).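 Note: Shh protein binding to compounds spotted on small-molecule microarray slides; score combines spot fluorescence intensity with signal-to-noise across triplicate slides.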 The following applies: 635 nm fluorescence, higher = more signal.
A short description of experiment [11]: optical density shifts of acrAB sulA E. coli – strain DRC41, OD650, 48 h, E. coli filamentation inducer project, primary screen (AID 1152).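 Note: E. coli MC1000 strain DRC41 lacking acrAB efflux pump and sulA.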 The following applies: higher = more signal, called active from +8 up or from −8 down.
Experiment [12] is described as follows: probe aLefty1 binding on compound microarray – biochemical, small-molecule microarray, 635/667 nm fluorescence, primary screen (AID 1153).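 Note: score merges spot fluorescence with signal-to-noise ratio from the scanned slide images.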 The following applies: higher = more signal.
Experiment [13] in a line: plasmodial surface anion channel blockers, osmotic lysis – cell-based, P. falciparum Indochina, OD700, 1 h, primary screen (AID 1154). The following applies: P. falciparum Indochina infected RBC osmotic lysis, higher = more signal, called active from +8 up or from −8 down.
A short description of experiment [14]: plasmodial surface anion channel blockers, osmotic lysis – cell-based, P. falciparum Indochina, OD700, 2 h, primary screen (AID 1155).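 Note: lysis reports solute entry through the parasite surface anion channel PSAC.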 The following applies: P. falciparum Indochina infected erythrocytes, higher = more signal, called active from +8 up or from −8 down.
Experiment [15] is described as follows: changes in parasitized red cell lysis, either direction – P. falciparum Indochina, OD700, 3 h, PSAC antagonist project, primary screen (AID 1156). As to conditions: P. falciparum-infected erythrocytes, osmotic lysis, higher = more signal, called active from +8 up or from −8 down.
Experiment [16] in a line: plasmodial surface anion channel blockers, osmotic lysis – cell-based, P. falciparum Indochina, OD700, 18 h, primary screen (AID 1157). As to conditions: P. falciparum Indochina infected erythrocytes, osmotic lysis OD700, 18 h; higher = more signal, called active from +8 up or from −8 down.
The nature of experiment [17]: S6 kinase pathway phospho-S6 level changes – cell-based, A549, cytoblot, luminescence, serum-stimulated, primary screen (AID 1158).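 Note: serum-stimulated A549 lung adenocarcinoma cells; signal is phosphorylated S6 detected by cytoblot immunostaining with HRP secondary.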 As to conditions: 5 h, higher = more signal.
The target in experiment [18] is NADPH oxidase 2 (Homo sapiens) (UniProt P04839). Description: compounds shifting NOX2 Amplex Red fluorescence – cell-based, HEK293-NOX2, PMA-stimulated, NOX inhibitor project, primary screen (AID 1159). Note: test concentration not given here. As to conditions: 45 min, higher = more signal, called active from +8 up or from −8 down.
Chain of NADPH oxidase 2 (Homo sapiens) (P04839 whole entry, looked up): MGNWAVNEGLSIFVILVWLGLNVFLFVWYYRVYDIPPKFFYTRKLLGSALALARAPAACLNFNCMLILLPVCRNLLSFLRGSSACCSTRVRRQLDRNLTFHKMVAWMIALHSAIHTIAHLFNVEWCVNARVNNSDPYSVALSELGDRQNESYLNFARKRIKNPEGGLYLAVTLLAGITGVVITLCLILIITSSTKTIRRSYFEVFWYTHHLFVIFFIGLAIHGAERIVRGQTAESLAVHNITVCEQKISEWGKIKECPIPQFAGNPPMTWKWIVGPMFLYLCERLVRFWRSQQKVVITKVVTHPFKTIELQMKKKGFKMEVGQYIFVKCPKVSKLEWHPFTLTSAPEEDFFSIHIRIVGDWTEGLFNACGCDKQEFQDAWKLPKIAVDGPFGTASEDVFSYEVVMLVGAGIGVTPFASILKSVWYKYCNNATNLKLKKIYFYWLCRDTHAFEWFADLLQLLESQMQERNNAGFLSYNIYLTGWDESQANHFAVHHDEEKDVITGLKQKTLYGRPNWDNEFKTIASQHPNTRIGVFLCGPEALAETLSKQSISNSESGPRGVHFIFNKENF
Experiment [19] deals with NADPH oxidase 4 (Homo sapiens) (UniProt Q9NPH5). Kind of experiment: compounds shifting NOX4 Amplex Red fluorescence – cell-based, HEK293-NOX4, tetracycline-induced, NOX inhibitor project, primary screen (AID 1160). The following applies: HEK293-NOX4, Amplex Red H2O2 fluorescence, 45 min; higher = more signal, called active from +8 up or from −8 down.
Chain of NADPH oxidase 4 (Homo sapiens) (Q9NPH5 whole entry, looked up): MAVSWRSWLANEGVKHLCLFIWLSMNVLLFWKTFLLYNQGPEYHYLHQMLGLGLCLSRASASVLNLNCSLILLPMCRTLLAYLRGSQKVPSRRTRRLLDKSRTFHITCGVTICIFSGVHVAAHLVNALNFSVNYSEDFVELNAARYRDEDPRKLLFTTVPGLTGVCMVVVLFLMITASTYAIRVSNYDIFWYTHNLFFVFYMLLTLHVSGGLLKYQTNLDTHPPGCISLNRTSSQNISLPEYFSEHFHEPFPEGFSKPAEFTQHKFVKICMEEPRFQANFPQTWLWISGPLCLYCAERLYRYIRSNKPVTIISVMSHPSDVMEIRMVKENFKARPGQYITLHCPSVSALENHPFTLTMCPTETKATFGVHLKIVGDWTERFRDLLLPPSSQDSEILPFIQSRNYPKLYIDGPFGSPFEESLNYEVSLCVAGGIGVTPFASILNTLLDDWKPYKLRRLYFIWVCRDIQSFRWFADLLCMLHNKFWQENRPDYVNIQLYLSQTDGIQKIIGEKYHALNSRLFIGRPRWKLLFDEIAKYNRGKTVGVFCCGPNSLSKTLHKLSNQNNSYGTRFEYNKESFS
Experiment [20] addresses NADPH oxidase 5 (Homo sapiens) (UniProt Q96PH1). Kind of experiment: compounds shifting NOX5 Amplex Red fluorescence – cell-based, HEK293-NOX5, NOX inhibitor project, primary screen (AID 1161). As to conditions: HEK293-NOX5, ionomycin, 45 min, higher = more signal.

Chain of Streptavidin (Streptomyces avidinii) (P22629 whole entry, looked up): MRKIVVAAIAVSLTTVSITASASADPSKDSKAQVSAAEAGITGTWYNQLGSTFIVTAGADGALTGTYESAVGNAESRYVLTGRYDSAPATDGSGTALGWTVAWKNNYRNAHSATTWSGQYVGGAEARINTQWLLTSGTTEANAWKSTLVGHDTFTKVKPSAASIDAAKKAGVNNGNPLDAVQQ
Chain of NADPH oxidase 5 (Homo sapiens) (Q96PH1 whole entry, looked up): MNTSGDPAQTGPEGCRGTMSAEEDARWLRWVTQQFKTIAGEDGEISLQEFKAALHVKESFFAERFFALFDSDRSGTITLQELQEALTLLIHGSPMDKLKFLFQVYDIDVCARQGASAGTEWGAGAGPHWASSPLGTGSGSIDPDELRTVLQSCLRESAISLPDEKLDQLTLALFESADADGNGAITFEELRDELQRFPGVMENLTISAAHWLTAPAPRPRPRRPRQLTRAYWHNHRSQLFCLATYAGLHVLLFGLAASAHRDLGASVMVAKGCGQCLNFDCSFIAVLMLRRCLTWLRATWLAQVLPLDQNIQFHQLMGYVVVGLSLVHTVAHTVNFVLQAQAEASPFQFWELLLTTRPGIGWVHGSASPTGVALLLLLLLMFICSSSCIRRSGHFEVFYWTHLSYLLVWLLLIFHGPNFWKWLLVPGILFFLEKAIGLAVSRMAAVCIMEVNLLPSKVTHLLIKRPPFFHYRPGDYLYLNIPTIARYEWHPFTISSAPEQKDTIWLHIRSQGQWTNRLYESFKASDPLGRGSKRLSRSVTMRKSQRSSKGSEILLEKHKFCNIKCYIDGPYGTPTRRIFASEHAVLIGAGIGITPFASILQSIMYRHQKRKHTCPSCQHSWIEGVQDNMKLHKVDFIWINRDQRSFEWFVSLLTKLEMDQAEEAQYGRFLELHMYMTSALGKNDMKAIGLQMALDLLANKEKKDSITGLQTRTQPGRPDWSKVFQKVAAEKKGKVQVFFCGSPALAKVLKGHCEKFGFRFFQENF
Chain of Torsin-1A (Homo sapiens) (O14656 whole entry, looked up): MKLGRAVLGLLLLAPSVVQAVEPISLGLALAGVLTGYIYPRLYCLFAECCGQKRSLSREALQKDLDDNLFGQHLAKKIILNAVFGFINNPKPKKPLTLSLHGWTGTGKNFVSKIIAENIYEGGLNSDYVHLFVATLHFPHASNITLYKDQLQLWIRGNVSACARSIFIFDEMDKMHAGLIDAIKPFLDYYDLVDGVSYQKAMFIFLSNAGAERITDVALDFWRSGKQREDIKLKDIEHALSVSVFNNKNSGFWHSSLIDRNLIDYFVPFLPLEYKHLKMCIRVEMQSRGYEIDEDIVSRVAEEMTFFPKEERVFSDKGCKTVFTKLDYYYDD

For the compound `O=C1C[C@@](C(=O)NCc2ccccc2)(c2ccc([N+](=O)[O-])cc2)[C@@H](c2ccc(CO)cc2I)N1C1CCCCC1`, the composite z-score in experiment [1] worked out at 0.286; in experiment [6], 0.0068; in [7], 0.572; in the experiment with Torsin-1A (Homo sapiens) [8], 0.89; in the experiment with Torsin-1A (Homo sapiens) [9] it was 0.217; in experiment [10], 1.13. The composite z-score in experiment [12] is 0.503. The z-score is -4.73 (inactive) in experiment [2]; 0.781 (inactive) in experiment [3]; 0.234 (inactive) in experiment [4]; 0.583 (inactive) in experiment [5]; 0.936 (inactive) in experiment [11]; 11.6 (active) in experiment [13]. For the same compound, the z-score in experiment [14] was 1.94 (inactive); in [15], 3.44 (inactive); in [16], 1.09 (inactive); in [17], -0.153; in [18], 1.23 (inactive); in [19], -1.03 (inactive). Further, the z-score in [20] came to 2.16.

For `C/C=C/[C@@H](CCn1cc([C@H](O)c2ccccc2)nn1)[Si](C)(C)c1ccc(OC)cc1`, the composite z-score was 0.303 in [1]; -0.514 in experiment [6]; -0.253 in [7]; 0.154 with Torsin-1A (Homo sapiens) [8]; -0.575 in the experiment with Torsin-1A (Homo sapiens) [9]; -0.0723 in experiment [10]. The same compound displayed a composite z-score in [12] of 0.121. For the same compound, the z-score in experiment [2] is -3.67 (inactive); in [3], 0.214 (inactive); in experiment [4], 3.3 (inactive); in experiment [5], 0.128 (inactive); in experiment [11] it was 0.703 (inactive); in experiment [13], 5.3 (inactive). In addition, the z-score in experiment [14] is 1.06 (inactive); in [15], 2.04 (inactive); in experiment [16], 0.473 (inactive); in experiment [17], 0.201; in experiment [18] it was 0.257 (inactive); in experiment [19], -0.182 (inactive). Further, the z-score in [20] was -2.21.

As to `C[N+](C)(C)CCCCCCNC(=O)[C@H]1C[C@H]2C(=O)N3CCC[C@H]3C(=O)N2[C@H]1c1cccc(OCCO)c1`, the composite z-score in experiment [1] was 0.544; in experiment [6], -0.278; in [7], -0.0112; with Torsin-1A (Homo sapiens) [8] it was 1.98; with Torsin-1A (Homo sapiens) [9], 1.71; in experiment [10], 2.15. Moreover, in experiment [12], the composite z-score is 0.0683. In addition, the z-score in experiment [2] was -0.0803 (inactive); in experiment [3], 0.236 (inactive); in experiment [4], -0.532 (inactive); in experiment [5], -0.583 (inactive); in experiment [11], -0.507 (inactive); in experiment [13] it was 5.47 (inactive). Further, the z-score is 0.64 (inactive) in experiment [14]; -2.56 (inactive) in experiment [15]; 0.498 (inactive) in experiment [16]; -0.632 in experiment [17]; 1.18 (inactive) in experiment [18]; 1.27 (inactive) in [19]. The z-score in experiment [20] worked out at 0.865.

Take `COC(=O)[C@@]1(Cc2ccc(OC)cc2)[C@H]2c3cc(C(=O)N4CCCC4)n(Cc4ccc(C)o4)c3C[C@H]2CN1C(=O)c1ccccc1`: the composite z-score in experiment [1] is 0.989; in experiment [6], 0.458; in [7], 0.505; with Torsin-1A (Homo sapiens) [8], -1.39; in the experiment with Torsin-1A (Homo sapiens) [9], 0.285; in experiment [10] it was -0.754. Besides, the composite z-score in experiment [12] is 1.34. The z-score was -5.19 (inactive) in [2]; -0.101 (inactive) in [3]; -0.758 (inactive) in experiment [4]; -2.15 (inactive) in experiment [5]; -1.5 (inactive) in experiment [11]; 1.63 (inactive) in experiment [13]. Also, the z-score in experiment [14] is -0.605 (inactive); in [15] it was 1.07 (inactive); in experiment [16] it was 0.0276 (inactive); in experiment [17] it was -1.8; in experiment [18] it was -4.49 (inactive); in experiment [19] it was -2.62 (inactive). Further, the z-score in experiment [20] is -0.354.

For `CCCC=C(CCC)[C@@H](NS(=O)(=O)c1ccccc1)c1ccc(C(F)(F)F)cc1`, the composite z-score in [1] was 0.135; in experiment [6], 1.33; in experiment [7], 0.105; in the experiment with Torsin-1A (Homo sapiens) [8] it was 0.354; with Torsin-1A (Homo sapiens) [9], 0.56; in [10] it was 0.0898. Also, in experiment [12], the composite z-score stood at 0.775. The z-score was -1.21 (inactive) in experiment [2]; 0.514 (inactive) in experiment [3]; 0.0007 (inactive) in experiment [4]; 1.11 (inactive) in experiment [5]; -1.51 (inactive) in experiment [11]; 4.38 (inactive) in [13]. For the same compound, the z-score in [14] was 1.07 (inactive); in experiment [15], 0.482 (inactive); in experiment [16], 0.983 (inactive); in experiment [17] it was -0.0787; in experiment [18] it was -0.818 (inactive); in [19] it was -1.19 (inactive). The z-score in experiment [20] came to 2.67.
